# Reference: PubChem BioAssay (NCI)
# About 79,000 compounds went through this panel and 15% of them were active in at least one assay; those are over-represented in the sample as a whole. Unmarked numbers belong to inactive results. Calls of active or inactive are those of the source. No stated cut-off is given here; in the data, active means growth inhibition above about 70%; inactive means the rest.
# Key:
# [1] = NCI Yeast Anticancer Drug Screen. Data for the rad52 strain (AID 147);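 further: 0% = growth of vehicle-treated control cultures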; settings: S. cerevisiae rad52 mutant growth inhibition, active compounds read high
# In short: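 Growth of repair-deficient yeast cells was compared between compound-treated and vehicle-treated cultures to give percent inhibition.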
# [2] = NCI Yeast Anticancer Drug Screen. Data for the wt1 strain (AID 149);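 further: 0% = growth of vehicle-treated wt1 cultures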; settings: S. cerevisiae wt1 strain (SPY 50644) growth inhibition, active compounds read high
# In short: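 wt1 strain grown with compound or vehicle; inhibition taken from the growth difference.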
# [3] = NCI Yeast Anticancer Drug Screen. Data for the rad50EPP+ strain (AID 151);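 further: 0% = growth of vehicle-treated control cultures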; settings: S. cerevisiae rad50 mutant strain, active compounds read high
# In short: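 Measured: growth inhibition of rad50EPP+ yeast. Reference: vehicle-treated controls. Screen uses strains with defined genetic alterations in DNA damage repair or cell cycle control.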
# [4] = NCI Yeast Anticancer Drug Screen. Data for the mgt1 strain (AID 153); settings: S. cerevisiae mgt1 mutant growth inhibition, active compounds read high
# In short: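 Compounds were applied to mgt1 mutant yeast, and growth was then compared against vehicle-treated control cultures to give percent inhibition.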
# [5] = NCI Yeast Anticancer Drug Screen. Data for the rad50 strain (AID 155);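 further: 0% = growth of vehicle-only cultures of the same strain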; settings: S. cerevisiae rad50 strain growth inhibition, active compounds read high
# In short: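 DNA repair mutant yeast, compound exposure, growth read-out; inhibition is taken relative to vehicle.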
# [6] = NCI Yeast Anticancer Drug Screen. Data for the mec2-1 strain (AID 157); settings: S. cerevisiae mec2-1 strain, active compounds read high
# In short: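 Compounds were applied to mec2-1 yeast cells. Their growth was then compared with that of vehicle-treated cultures to give growth inhibition.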
# [7] = NCI Yeast Anticancer Drug Screen. Data for the rad14 strain (AID 159);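 further: 0% = growth of vehicle-treated control cultures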; settings: S. cerevisiae rad14 strain growth inhibition, active compounds read high
# In short: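 DNA repair-defective yeast, compound-exposed; % growth inhibition derived by comparison with vehicle-treated controls.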
# [8] = NCI Yeast Anticancer Drug Screen. Data for the sgs1 mgt1 strain (AID 161);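 further: 0% = growth of cultures given vehicle only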; settings: S. cerevisiae sgs1 mgt1 strain, active compounds read high
# In short: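 This yeast growth screen uses a strain with defined DNA-repair lesions; compound-treated growth is compared with vehicle-treated growth.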
# [9] = NCI Yeast Anticancer Drug Screen. Data for the cln2 rad14 strain (AID 165);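 further: 0% = growth equal to vehicle treated cultures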; settings: S. cerevisiae cln2 rad14 strain, active compounds read high
# In short: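 Strain: cln2 rad14 yeast, altered in cell cycle control and DNA damage repair. Read-out: growth inhibition vs vehicle.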
# [10] = NCI Yeast Anticancer Drug Screen. Data for the bub3 strain (AID 167); settings: S. cerevisiae bub3 mutant strain, active compounds read high
# In short: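 In this screen, a yeast mutant lacking normal mitotic checkpoint function is challenged with compound. Relative growth versus vehicle gives the inhibition value.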
# [11] = NCI Yeast Anticancer Drug Screen. Data for the wt2 strain (AID 169);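 further: 0% = growth of vehicle-treated yeast cultures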; settings: S. cerevisiae wt2 strain growth inhibition, active compounds read high
# In short: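 Growth of compound-treated yeast is measured and expressed as inhibition relative to vehicle-only controls.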
# [12] = NCI Yeast Anticancer Drug Screen. Data for the mlh1 strain (AID 171);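 further: 0% = growth of vehicle-treated control cultures of the same strain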; settings: S. cerevisiae mlh1 strain growth inhibition, active compounds read high
# In short: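 Test agents were incubated with yeast bearing a defined DNA damage repair or cell cycle control alteration; values are growth inhibition normalised to vehicle-treated cultures.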
# [13] = NCI Yeast Anticancer Drug Screen. Data for the sgs1 strain (AID 173);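 further: 0% = growth of vehicle-only control cultures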; settings: S. cerevisiae sgs1 mutant, active compounds read high
# In short: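 Strain with an altered DNA repair or cell cycle pathway exposed to compound. Growth then measured. Value = inhibition versus vehicle control.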
# [14] = NCI Yeast Anticancer Drug Screen. Data for the mlh1 rad18 strain (AID 175); settings: S. cerevisiae mlh1 rad18 strain growth inhibition, active compounds read high
# In short: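 A repair-deficient yeast strain is exposed to test compound, and growth is scored relative to vehicle-treated controls.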
# [15] = NCI Yeast Anticancer Drug Screen. Data for the rad18 strain (AID 177); settings: S. cerevisiae rad18 mutant growth inhibition, active compounds read high
# In short: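 DNA-repair-defective yeast; compound treatment; growth inhibition scored against vehicle.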
# [16] = NCI Yeast Anticancer Drug Screen. Data for the CLN2oe strain (AID 163);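 further: 0% = growth of vehicle-only control cultures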; settings: S. cerevisiae CLN2oe strain, active compounds read high
# In short: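 Cells of an engineered yeast line with disturbed cell-cycle regulation are treated with compound. Inhibition of growth is then calculated relative to the vehicle-treated reference.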
# [17] = at 5.0 µM (retest, dose inferred, filed as 0.5)
# [18] = at 50.0 µM (retest, dose inferred, filed as 5.0)
smiles,measurement,setting,value
Cc1ccc(S(=O)(=O)N/N=C/C(Br)=C(/Br)C(=O)O)cc1,growth inhibition,[1]; at 1.2 µM,31%
same,growth inhibition,[1]; at 3.7 µM,59%
same,growth inhibition,[1]; at 11.0 µM,86% (active)
same,growth inhibition,[1]; at 33.0 µM,95% (active)
same,growth inhibition,[1]; at 100.0 µM,89% (active)
same,growth inhibition,[2]; at 1.2 µM,29%
same,growth inhibition,[2]; at 3.7 µM,28%
same,growth inhibition,[2]; at 11.0 µM,43%
same,growth inhibition,[2]; at 33.0 µM,91% (active)
same,growth inhibition,[2]; at 100.0 µM,41%
same,growth inhibition,[3]; at 1.2 µM,28%
same,growth inhibition,[3]; at 3.7 µM,46%
same,growth inhibition,[3]; at 11.0 µM,80% (active)
same,growth inhibition,[3]; at 33.0 µM,96% (active)
same,growth inhibition,[3]; at 100.0 µM,82% (active)
same,growth inhibition,[4]; at 1.2 µM,35%
same,growth inhibition,[4]; at 3.7 µM,48%
same,growth inhibition,[4]; at 11.0 µM,79% (active)
same,growth inhibition,[4]; at 33.0 µM,98% (active)
same,growth inhibition,[4]; at 100.0 µM,89% (active)
same,growth inhibition,[5]; at 1.2 µM,41%
same,growth inhibition,[5]; at 3.7 µM,61%
same,growth inhibition,[5]; [17],38%
same,growth inhibition,[5]; at 11.0 µM,86% (active)
same,growth inhibition,[5]; at 33.0 µM,97% (active)
same,growth inhibition,[5]; [18],79% (active)
same,growth inhibition,[5]; at 50.0 µM,57.8%
same,growth inhibition,[5]; at 100.0 µM,95% (active)
same,growth inhibition,[6]; at 1.2 µM,20%
same,growth inhibition,[6]; at 3.7 µM,35%
same,growth inhibition,[6]; [17],-11%
same,growth inhibition,[6]; at 11.0 µM,57%
same,growth inhibition,[6]; at 33.0 µM,96% (active)
same,growth inhibition,[6]; [18],10%
same,growth inhibition,[6]; at 50.0 µM,43.8%
same,growth inhibition,[6]; at 100.0 µM,70% (active)
same,growth inhibition,[7]; at 1.2 µM,14%
same,growth inhibition,[7]; at 3.7 µM,28%
same,growth inhibition,[7]; at 11.0 µM,50%
same,growth inhibition,[7]; at 33.0 µM,97% (active)
same,growth inhibition,[7]; at 100.0 µM,95% (active)
same,growth inhibition,[8]; [17],1%
same,growth inhibition,[8]; [18],43%
same,growth inhibition,[8]; at 50.0 µM,62.8%
same,growth inhibition,[9]; [17],24%
same,growth inhibition,[9]; [18],42%
same,growth inhibition,[9]; at 50.0 µM,25.2%
same,growth inhibition,[10]; at 1.2 µM,-5%
same,growth inhibition,[10]; at 3.7 µM,1%
same,growth inhibition,[10]; [17],-27%
same,growth inhibition,[10]; at 11.0 µM,49%
same,growth inhibition,[10]; at 33.0 µM,93% (active)
same,growth inhibition,[10]; [18],37%
same,growth inhibition,[10]; at 50.0 µM,64.2%
same,growth inhibition,[10]; at 100.0 µM,82% (active)
same,growth inhibition,[11]; at 1.2 µM,-3%
same,growth inhibition,[11]; at 3.7 µM,10%
same,growth inhibition,[11]; at 11.0 µM,48%
same,growth inhibition,[11]; at 33.0 µM,99% (active)
same,growth inhibition,[11]; at 100.0 µM,98% (active)
same,growth inhibition,[12]; at 1.2 µM,35%
same,growth inhibition,[12]; at 3.7 µM,48%
same,growth inhibition,[12]; at 11.0 µM,79% (active)
same,growth inhibition,[12]; at 33.0 µM,98% (active)
same,growth inhibition,[12]; at 100.0 µM,89% (active)
same,growth inhibition,[13]; at 1.2 µM,28%
same,growth inhibition,[13]; at 3.7 µM,38%
same,growth inhibition,[13]; at 11.0 µM,56%
same,growth inhibition,[13]; at 33.0 µM,95% (active)
same,growth inhibition,[13]; at 100.0 µM,77% (active)
same,growth inhibition,[14]; [17],25%
same,growth inhibition,[14]; [18],69%
same,growth inhibition,[14]; at 50.0 µM,91.9% (active)
same,growth inhibition,[15]; at 1.2 µM,24%
same,growth inhibition,[15]; at 3.7 µM,36%
same,growth inhibition,[15]; at 11.0 µM,64%
same,growth inhibition,[15]; at 33.0 µM,95% (active)
same,growth inhibition,[15]; at 100.0 µM,86% (active)
COC(=O)c1ccccc1N=NNc1cccc(SC)c1,growth inhibition,[1]; at 1.2 µM,11%
same,growth inhibition,[1]; at 3.7 µM,13%
same,growth inhibition,[1]; at 11.0 µM,23%
same,growth inhibition,[1]; at 33.0 µM,89% (active)
same,growth inhibition,[1]; at 100.0 µM,88% (active)
same,growth inhibition,[2]; at 1.2 µM,-14%
same,growth inhibition,[2]; at 3.7 µM,-31%
same,growth inhibition,[2]; at 11.0 µM,-27%
same,growth inhibition,[2]; at 33.0 µM,90% (active)
same,growth inhibition,[2]; at 100.0 µM,88% (active)
same,growth inhibition,[3]; at 1.2 µM,9%
same,growth inhibition,[3]; at 3.7 µM,21%
same,growth inhibition,[3]; at 11.0 µM,39%
same,growth inhibition,[3]; at 33.0 µM,47%
same,growth inhibition,[3]; at 100.0 µM,36%
same,growth inhibition,[4]; at 1.2 µM,-16%
same,growth inhibition,[4]; at 3.7 µM,-18%
same,growth inhibition,[4]; at 11.0 µM,-3%
same,growth inhibition,[4]; at 33.0 µM,92% (active)
same,growth inhibition,[4]; at 100.0 µM,88% (active)
same,growth inhibition,[5]; at 1.2 µM,12%
same,growth inhibition,[5]; at 3.7 µM,16%
same,growth inhibition,[5]; [17],30%
same,growth inhibition,[5]; at 11.0 µM,28%
same,growth inhibition,[5]; at 33.0 µM,93% (active)
same,growth inhibition,[5]; [18],41%
same,growth inhibition,[5]; at 50.0 µM,86.8% (active)
same,growth inhibition,[5]; at 100.0 µM,87% (active)
same,growth inhibition,[6]; at 1.2 µM,1%
same,growth inhibition,[6]; at 3.7 µM,9%
same,growth inhibition,[6]; [17],40%
same,growth inhibition,[6]; at 11.0 µM,19%
same,growth inhibition,[6]; at 33.0 µM,93% (active)
same,growth inhibition,[6]; [18],39%
same,growth inhibition,[6]; at 50.0 µM,85.7% (active)
same,growth inhibition,[6]; at 100.0 µM,89% (active)
same,growth inhibition,[7]; at 1.2 µM,-11%
same,growth inhibition,[7]; at 3.7 µM,-21%
same,growth inhibition,[7]; at 11.0 µM,-6%
same,growth inhibition,[7]; at 33.0 µM,93% (active)
same,growth inhibition,[7]; at 100.0 µM,87% (active)
same,growth inhibition,[8]; [17],1%
same,growth inhibition,[8]; [18],94% (active)
same,growth inhibition,[8]; at 50.0 µM,88.8% (active)
same,growth inhibition,[16]; at 1.2 µM,-17%
same,growth inhibition,[16]; at 3.7 µM,12%
same,growth inhibition,[16]; at 11.0 µM,-9%
same,growth inhibition,[16]; at 33.0 µM,93% (active)
same,growth inhibition,[16]; at 100.0 µM,85% (active)
same,growth inhibition,[9]; [17],42%
same,growth inhibition,[9]; [18],87% (active)
same,growth inhibition,[9]; at 50.0 µM,86% (active)
same,growth inhibition,[10]; at 1.2 µM,12%
same,growth inhibition,[10]; at 3.7 µM,6%
same,growth inhibition,[10]; [17],3%
same,growth inhibition,[10]; at 11.0 µM,25%
same,growth inhibition,[10]; at 33.0 µM,94% (active)
same,growth inhibition,[10]; [18],87% (active)
same,growth inhibition,[10]; at 50.0 µM,85.9% (active)
same,growth inhibition,[10]; at 100.0 µM,89% (active)
same,growth inhibition,[11]; at 1.2 µM,-11%
same,growth inhibition,[11]; at 3.7 µM,-18%
same,growth inhibition,[11]; at 11.0 µM,8%
same,growth inhibition,[11]; at 33.0 µM,93% (active)
same,growth inhibition,[11]; at 100.0 µM,89% (active)
same,growth inhibition,[13]; at 1.2 µM,-6%
same,growth inhibition,[13]; at 3.7 µM,-13%
same,growth inhibition,[13]; at 11.0 µM,16%
same,growth inhibition,[13]; at 33.0 µM,93% (active)
same,growth inhibition,[13]; at 100.0 µM,84% (active)
same,growth inhibition,[14]; [17],21%
same,growth inhibition,[14]; [18],36%
same,growth inhibition,[14]; at 50.0 µM,85.2% (active)
same,growth inhibition,[15]; at 1.2 µM,-10%
same,growth inhibition,[15]; at 3.7 µM,-13%
same,growth inhibition,[15]; at 11.0 µM,11%
same,growth inhibition,[15]; at 33.0 µM,94% (active)
same,growth inhibition,[15]; at 100.0 µM,89% (active)
